Consider 16 compounds from ChEMBL document CHEMBL2218924, “A broad activity screen in support of a chemogenomic map for kinase signalling research and drug discovery” (Biochem J, 2013).

Assay [1] addresses Protein kinase C eta type (Homo sapiens) (UniProt P24723). Conditions: at 1 µM; call rule not given here.
For assay [2] the target is unchanged. Conditions: at 10 µM.
For assay [3], the target named is Protein kinase C theta type (Homo sapiens) (UniProt Q04759). The conditions noted are these: at 1 µM.
Assay [4] shares this target. The conditions noted are these: at 10 µM.
For assay [5], the target named is T1, Protein kinase C iota type (Homo sapiens) (UniProt P41743).
T1 sequence (whole entry): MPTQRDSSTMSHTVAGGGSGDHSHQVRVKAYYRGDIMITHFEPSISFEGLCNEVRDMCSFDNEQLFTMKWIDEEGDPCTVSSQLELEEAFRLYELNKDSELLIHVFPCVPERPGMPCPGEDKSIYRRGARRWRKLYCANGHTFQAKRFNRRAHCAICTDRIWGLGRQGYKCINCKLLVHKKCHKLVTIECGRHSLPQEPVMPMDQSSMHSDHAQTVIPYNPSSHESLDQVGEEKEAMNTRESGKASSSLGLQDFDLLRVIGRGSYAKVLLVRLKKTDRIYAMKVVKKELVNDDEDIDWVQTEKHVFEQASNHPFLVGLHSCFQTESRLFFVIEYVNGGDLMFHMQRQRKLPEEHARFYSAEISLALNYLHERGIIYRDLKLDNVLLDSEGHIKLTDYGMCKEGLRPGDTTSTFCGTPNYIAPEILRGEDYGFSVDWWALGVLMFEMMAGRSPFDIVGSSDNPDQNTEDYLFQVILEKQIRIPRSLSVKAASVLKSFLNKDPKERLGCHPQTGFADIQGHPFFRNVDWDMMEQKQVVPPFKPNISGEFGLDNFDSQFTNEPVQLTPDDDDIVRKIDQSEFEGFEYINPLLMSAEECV
Conditions: at 1 µM.

For assay [6], the target named is T1, Protein kinase C iota type (Homo sapiens). Conditions: at 10 µM.
Assay [7] deals with T2, Serine/threonine-protein kinase D1 (Homo sapiens) (UniProt Q15139).
T2 sequence (whole entry): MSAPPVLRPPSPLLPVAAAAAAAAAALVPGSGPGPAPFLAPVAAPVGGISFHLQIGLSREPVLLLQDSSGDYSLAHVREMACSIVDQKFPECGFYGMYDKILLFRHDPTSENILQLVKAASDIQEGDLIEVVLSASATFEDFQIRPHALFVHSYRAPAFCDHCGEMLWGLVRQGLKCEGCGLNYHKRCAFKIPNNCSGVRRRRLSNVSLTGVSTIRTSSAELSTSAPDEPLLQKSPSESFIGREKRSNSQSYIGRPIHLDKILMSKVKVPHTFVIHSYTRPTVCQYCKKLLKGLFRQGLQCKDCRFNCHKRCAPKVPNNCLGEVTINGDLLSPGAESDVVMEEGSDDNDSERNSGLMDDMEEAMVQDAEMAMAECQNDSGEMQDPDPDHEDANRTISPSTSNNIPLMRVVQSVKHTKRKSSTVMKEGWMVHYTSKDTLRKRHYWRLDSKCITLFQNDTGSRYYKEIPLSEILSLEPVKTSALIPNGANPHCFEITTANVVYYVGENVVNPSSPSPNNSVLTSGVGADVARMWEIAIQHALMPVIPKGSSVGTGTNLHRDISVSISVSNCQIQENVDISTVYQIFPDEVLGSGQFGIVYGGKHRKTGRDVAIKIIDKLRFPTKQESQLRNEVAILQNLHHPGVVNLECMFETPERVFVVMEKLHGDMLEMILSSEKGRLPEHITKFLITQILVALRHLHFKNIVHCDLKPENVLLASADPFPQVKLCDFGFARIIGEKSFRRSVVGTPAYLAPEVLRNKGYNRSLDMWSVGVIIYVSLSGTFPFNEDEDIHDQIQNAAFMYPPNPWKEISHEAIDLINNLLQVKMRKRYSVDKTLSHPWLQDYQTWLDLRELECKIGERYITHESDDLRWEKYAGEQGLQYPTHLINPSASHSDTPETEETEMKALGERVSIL
The conditions noted are these: at 1 µM.

Assay [8] concerns the target T2, Serine/threonine-protein kinase D1 (Homo sapiens). Conditions: at 10 µM.
Assay [9] addresses T3, Serine/threonine-protein kinase D2 (Homo sapiens) (UniProt Q9BZL6).
T3 sequence (whole entry): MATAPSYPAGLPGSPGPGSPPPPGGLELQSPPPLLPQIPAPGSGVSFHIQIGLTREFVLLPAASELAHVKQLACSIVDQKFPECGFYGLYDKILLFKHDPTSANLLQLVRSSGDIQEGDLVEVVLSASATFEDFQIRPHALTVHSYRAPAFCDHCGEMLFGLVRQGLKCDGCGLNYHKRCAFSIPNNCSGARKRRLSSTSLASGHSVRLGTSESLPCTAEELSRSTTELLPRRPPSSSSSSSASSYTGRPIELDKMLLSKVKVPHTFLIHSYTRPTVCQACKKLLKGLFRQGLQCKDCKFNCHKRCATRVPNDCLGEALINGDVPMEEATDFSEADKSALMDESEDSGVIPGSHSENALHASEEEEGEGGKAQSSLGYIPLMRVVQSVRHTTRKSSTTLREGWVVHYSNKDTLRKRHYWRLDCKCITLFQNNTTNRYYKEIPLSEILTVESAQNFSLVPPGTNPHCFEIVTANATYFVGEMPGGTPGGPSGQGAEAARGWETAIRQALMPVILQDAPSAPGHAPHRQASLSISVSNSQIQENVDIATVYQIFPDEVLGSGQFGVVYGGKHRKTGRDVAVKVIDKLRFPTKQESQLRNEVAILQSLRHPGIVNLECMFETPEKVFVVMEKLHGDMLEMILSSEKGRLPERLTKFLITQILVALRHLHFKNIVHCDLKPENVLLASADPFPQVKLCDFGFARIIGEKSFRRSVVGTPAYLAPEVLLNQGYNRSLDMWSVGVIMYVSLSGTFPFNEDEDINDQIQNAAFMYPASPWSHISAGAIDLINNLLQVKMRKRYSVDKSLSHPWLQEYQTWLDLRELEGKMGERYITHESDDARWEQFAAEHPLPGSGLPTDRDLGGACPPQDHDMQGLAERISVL
The conditions noted are these: at 1 µM.

Assay [10] concerns the target T3, Serine/threonine-protein kinase D2 (Homo sapiens). Conditions: at 10 µM.

Sequence of Protein kinase C theta type (Homo sapiens) (Q04759 whole entry, looked up): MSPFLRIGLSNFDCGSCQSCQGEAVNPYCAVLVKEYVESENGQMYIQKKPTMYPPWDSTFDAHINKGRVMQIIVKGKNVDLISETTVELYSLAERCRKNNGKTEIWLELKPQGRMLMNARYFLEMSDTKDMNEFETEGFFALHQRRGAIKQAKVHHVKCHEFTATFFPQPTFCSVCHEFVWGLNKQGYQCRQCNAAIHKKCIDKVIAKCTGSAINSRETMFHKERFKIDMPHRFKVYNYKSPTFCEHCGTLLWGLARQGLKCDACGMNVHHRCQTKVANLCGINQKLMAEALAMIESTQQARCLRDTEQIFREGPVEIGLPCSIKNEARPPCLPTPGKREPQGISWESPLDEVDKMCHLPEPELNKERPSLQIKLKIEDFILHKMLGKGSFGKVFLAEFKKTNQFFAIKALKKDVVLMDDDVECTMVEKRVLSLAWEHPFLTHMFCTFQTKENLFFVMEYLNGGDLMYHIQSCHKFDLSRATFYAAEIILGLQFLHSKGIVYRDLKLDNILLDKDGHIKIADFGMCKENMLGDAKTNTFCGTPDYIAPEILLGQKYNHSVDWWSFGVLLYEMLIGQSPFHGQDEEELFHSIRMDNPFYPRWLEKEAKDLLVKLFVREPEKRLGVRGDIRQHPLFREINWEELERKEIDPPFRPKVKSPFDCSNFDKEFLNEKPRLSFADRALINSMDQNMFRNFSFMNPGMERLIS
Sequence of Protein kinase C eta type (Homo sapiens) (P24723 whole entry): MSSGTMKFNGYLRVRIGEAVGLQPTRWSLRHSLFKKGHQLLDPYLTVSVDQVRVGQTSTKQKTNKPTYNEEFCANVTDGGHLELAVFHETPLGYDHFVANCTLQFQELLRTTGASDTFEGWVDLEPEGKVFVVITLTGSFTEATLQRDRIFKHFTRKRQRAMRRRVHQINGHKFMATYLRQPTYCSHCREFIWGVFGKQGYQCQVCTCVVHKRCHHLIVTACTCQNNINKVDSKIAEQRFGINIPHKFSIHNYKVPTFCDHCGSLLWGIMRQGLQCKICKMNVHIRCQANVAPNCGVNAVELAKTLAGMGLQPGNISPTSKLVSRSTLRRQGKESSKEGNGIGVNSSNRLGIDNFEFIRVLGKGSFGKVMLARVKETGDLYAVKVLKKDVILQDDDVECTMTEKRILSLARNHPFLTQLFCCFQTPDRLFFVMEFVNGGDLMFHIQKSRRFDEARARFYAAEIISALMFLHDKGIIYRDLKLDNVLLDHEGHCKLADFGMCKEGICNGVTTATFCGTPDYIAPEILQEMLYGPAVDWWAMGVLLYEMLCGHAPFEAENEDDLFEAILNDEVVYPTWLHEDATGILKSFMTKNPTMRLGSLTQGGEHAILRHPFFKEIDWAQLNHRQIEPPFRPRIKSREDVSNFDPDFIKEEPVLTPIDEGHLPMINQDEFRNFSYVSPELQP

For orientation: residual activity means the signal under treatment as a percentage of the control signal. Turning to `CO[C@H]1C[C@@H]2CC[C@@H](C)[C@@](O)(O2)C(=O)C(=O)N2CCCC[C@H]2C(=O)O[C@H]([C@H](C)C[C@@H]2CC[C@@H](O)[C@H](OC)C2)CC(=O)[C@H](C)/C=C(\C)[C@@H](O)[C@@H](OC)C(=O)[C@H](C)C[C@H](C)/C=C/C=C/C=C/1C`, the residual activity in [1] was 93%; in [2], 76%; in assay [3], 94%; in assay [4] it was 113%; in [5], 89% (inactive); in assay [6] it was 77%. Moreover, the residual activity in [7] amounted to 93%; in [8], 97%; in assay [9] it was 102%; in [10] it was 107%.

Take `c1ccc2c(-c3ccncc3)c[nH]c2c1`: the residual activity was 64% in assay [1]; 17% in assay [2]; 88% in assay [3]; 70% in [4]; 89% (inactive) in assay [5]; 67% in assay [6]. In addition, the residual activity in [7] was 87%; in assay [8], 69%; in assay [9] it was 104%; in assay [10] it was 106%.

For the compound `CCN(CC)C(=O)c1ccc(Nc2nc(OCC3CCCCC3)c3nc[nH]c3n2)cc1`, the residual activity in [2] is 55%; in assay [3] it was 78%; in assay [4] it was 39%; in [5], 99% (inactive); in [6] it was 103%; in assay [7] it was 72%. The residual activity was found to be 23% in [8], 93% in assay [9] and 51% in assay [10].

Consider `Nc1n[nH]c2nnc(-c3c(-c4ccccc4)nn4ccccc34)cc12`, for which the residual activity in assay [1] was 56%; in [2], 19%; in assay [3] it was 47%; in assay [4], 16%; in [5], 115% (inactive); in assay [6] it was 100%. The residual activity in [7] turned out to be 56%; in [8] it was 12%; in assay [9], 96%; in assay [10], 49%.

For `Oc1n[nH]c2nnc(-c3c(-c4ccccc4)nn4ccccc34)cc12`, the residual activity in assay [1] is 78%; in [2], 89%; in assay [3] it was 81%; in assay [4], 75%; in assay [5], 104% (inactive); in assay [6], 103%. Besides, the residual activity turned out to be 89% in assay [7], 71% in assay [8], 104% in assay [9] and 98% in assay [10].

Turning to `O=[N+]([O-])c1ccc(-c2nc(-c3ccc(F)cc3)c(-c3ccncc3)[nH]2)cc1`, the residual activity was 95% in assay [1]; 68% in assay [2]; 91% in [3]; 68% in [4]; 110% (inactive) in assay [5]; 109% in assay [6]. In addition, the residual activity in [7] worked out at 64%; in [8] it was 52%; in [9] it was 100%; in assay [10] it was 94%.

Take `C[C@@H](N)[C@H]1CC[C@H](C(=O)Nc2ccncc2)CC1`: the residual activity is 26% in assay [1]; 5% in assay [2]; 63% in assay [3]; 17% in [4]; 101% (inactive) in assay [5]; 93% in [6]. Also, the figures for the residual activity in [7] and in assay [10] were 100% and 112%, respectively.

Consider `Cc1cccc(-c2[nH]c(C(C)(C)C)nc2-c2ccc3c(c2)OCO3)n1`, for which the residual activity in [1] is 84%; in assay [2] it was 80%; in [3] it was 96%; in assay [4], 95%; in [5] it was 85% (inactive); in assay [6], 76%. Moreover, the residual activity worked out at 72% in assay [8], 103% in assay [9] and 106% in assay [10].

Take `O=C1Nc2ccc(Br)cc2/C1=C\c1cc2c([nH]1)CCCC2`: the residual activity in [1] is 102%; in assay [2], 73%; in assay [3], 100%; in assay [4] it was 99%; in assay [5], 84% (inactive); in assay [6], 78%. The residual activity in assay [10] was found to be 106%.

As for `Nc1cccc(-c2cc3c(Oc4cccc(O)c4)ncnc3[nH]2)c1`, the residual activity in assay [1] is 83%; in [2] it was 64%; in [3], 88%; in assay [4], 57%; in assay [6], 99%; in assay [7], 80%. For the same compound, the residual activity in assay [8] was found to be 51%; in [9], 99%; in assay [10] it was 54%.

Regarding `Cc1cc2ncc(-c3ccccc3)nc2cc1C`, the residual activity in [1] is 107%; in assay [2], 84%; in assay [3], 110%; in assay [4], 102%; in [5] it was 83% (inactive); in assay [6], 78%. Also, the residual activity in assay [9] stood at 104%; in assay [10] it was 110%.

In the case of `O=C(Nc1cccc(Nc2cc(Nc3cccc(C(F)(F)F)c3)ncn2)c1)C1CC1`, the residual activity in [1] is 117%; in assay [2], 87%; in assay [4], 80%; in assay [5], 97% (inactive); in assay [6], 111%; in assay [7], 99%. For the same compound, the residual activity was 88% in [8], 107% in [9] and 110% in assay [10].

On to `COc1ccc(OC)c2c(=S)c3ccccc3[nH]c12`, for which the residual activity in assay [1] was 77%; in [2], 63%; in assay [3], 81%; in [4], 89%; in assay [5] it was 109% (inactive); in [6], 80%. Also, the residual activity in [7] turned out to be 96%; in assay [8], 73%; in assay [9], 108%; in assay [10], 84%.

`CO[C@@H]1[C@H](N(C)C(=O)c2ccccc2)C[C@H]2O[C@]1(C)n1c3ccccc3c3c4c(c5c6ccccc6n2c5c31)C(=O)NC4`: the residual activity is 84% in assay [1]; 29% in assay [2]; 15% in assay [3]; 11% in [4]; 79% (inactive) in [5]; 85% in assay [6]. Besides, the results for the residual activity in [7], in assay [9] and in assay [10] were 85%, 101% and 92%, respectively.

`N#Cc1cnc2cnc(NCc3cccnc3)cc2c1Nc1ccc(F)c(Cl)c1`: the residual activity is 85% in assay [1]; 83% in assay [2]; 4% in [3]; 5% in assay [4]; 80% in assay [7]; 39% in assay [8]. For the same compound, the residual activity turned out to be 101% in [9] and 91% in [10].

As for `O=C(O)c1ccc2c3c1cccc3c(=O)n1c3ccccc3nc21`, the residual activity in [1] is 76%; in assay [2], 84%; in [3] it was 109%; in assay [4], 107%; in [5] it was 105% (inactive); in [6] it was 92%. The residual activity came to 110% in assay [7], 57% in [8], 101% in assay [9] and 84% in [10].
